Source: PubChem BioAssay (NCATS)
Results filed as inconclusive are left out. Entries that show only a call come without a potency. Activity calls are given as the source filed them. Calls come from the whole dose curve; as a rule, active = well fitted inhibition curve with a large enough effect; inconclusive = small, poorly fitted or top-dose-only effect; inactive = no such curve, though single readings can be large or run the other way.

target: Cytochrome P450 2C19 (Homo sapiens) (UniProt P33261); experiment: qHTS Assay for Inhibitors and Substrates of Cytochrome P450 2C19 (AID 899); conditions: recombinant CYP2C19, luciferin-H EGE luminescence; series mostly up to 57.1 µM; note: nearly all actives have a fitted effect of over 60% in size
Sequence (P33261 whole entry, looked up): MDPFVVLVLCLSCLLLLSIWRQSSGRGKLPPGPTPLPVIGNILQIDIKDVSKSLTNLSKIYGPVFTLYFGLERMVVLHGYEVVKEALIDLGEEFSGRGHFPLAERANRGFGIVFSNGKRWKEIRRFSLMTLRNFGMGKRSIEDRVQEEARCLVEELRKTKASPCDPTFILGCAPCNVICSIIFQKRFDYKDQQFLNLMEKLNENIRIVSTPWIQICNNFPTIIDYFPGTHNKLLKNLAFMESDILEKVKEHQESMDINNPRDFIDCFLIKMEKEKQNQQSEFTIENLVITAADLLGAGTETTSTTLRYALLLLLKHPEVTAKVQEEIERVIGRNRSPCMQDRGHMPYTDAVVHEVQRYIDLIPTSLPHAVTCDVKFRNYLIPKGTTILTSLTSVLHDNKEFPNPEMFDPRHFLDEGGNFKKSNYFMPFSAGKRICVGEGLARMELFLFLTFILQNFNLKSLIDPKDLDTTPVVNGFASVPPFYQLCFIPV
Experimental: NIH Molecular Libraries Screening Centers Network [MLSCN]
NIH Chemical Genomics Center [NCGC]
The P450 gene superfamily is involved in the metabolism and clearance of xenobiotics. This assay used human CYP2C19 to measure the hydroxylation of ethylene glycol ester of 6' deoxyluciferin (Luciferin-H EGE; […]) to luciferin. The luciferin is then measured by luminescence after the addition of a luciferase detection reagent. Luciferin-H EGE concentration in the assay was equal to its KM for CYP2C19. Inhibitors and some substrates limit the production of luciferin, and decrease measured luminescence.
NCGC Assay Protocol Summary:
Two uL of enzyme and substrate mix (final concentrations: 5nM CYP2C19, 10uM Luciferin-H EGE, 50mM KPO4) were dispensed into a white, solid bottom 1536-well microtiter plate. 23nL of compound was transferred by a pin tool. The plate was incubated at 37C for 10 min. Two uL of an NADPH regeneration solution (Promega supplied reagent) was dispensed and the reaction was allowed to continue for 60 min at 37C. Then the reaction was stopped by reconstituted luciferin detection buffer. After another 20 min of incubation the plate was read on the ViewLux (Perkin Elmer) at 60 sec exposure and 2x2 binning. This protocol was carried out with Promega-Glo reagents and further information can be found at http://www.promega.com/tbs/tb325/tb325.pdf. Data were normalized to the to AC100 inhibition (57uM ketoconazole).
Keywords: P450, CYP2C19, Luciferase, MLSMR, MLSCN, NIH Roadmap, qHTS, NCGC
Potency is the fitted concentration of half-maximal effect.

| SMILES | Potency |
| --- | --- |
| CC(C)C[C@@H](CC(=O)N[C@H](CC(=O)N[C@@H]1CCCC[C@H]1C(=O)N[C@H](CC(=O)N[C@@H](CCC(=O)O)CC(=O)O)CC(C)C)C(C)C)NC(=O)[C@@H]1CCCC[C@H]1N | inactive |
| CC(=O)OC[C@@H]1O[C@@H](Oc2cc(OC(C)=O)c3c(=O)cc(-c4ccc(OC(C)=O)c(OC(C)=O)c4)oc3c2)[C@H](OC(C)=O)[C@H](OC(C)=O)[C@@H]1OC(C)=O | inactive |
| CCC/C=C(\CCC)C(NS(=O)(=O)c1ccc(C(F)(F)F)cc1)c1ccc(C(=O)OC)cc1 (stereo not given) | 2510 nM (active) |
| COc1ccc(-c2coc3ccc(O[C@@H]4O[C@@H](COC(C)=O)[C@@H](OC(C)=O)[C@@H](OC(C)=O)[C@H]4OC(C)=O)c(OC(C)=O)c3c2=O)cc1 | inactive |
| COC(=O)[C@@]1(Cc2ccccc2)[C@H]2c3cc(C(=O)N4CCCC4)n(Cc4ccc(C)o4)c3C[C@H]2CN1C(=O)c1ccccc1 | 2510 nM (active) |
| CC(C)C[C@@H](CC(=O)N[C@@H](CCC(=O)O)CC(=O)O)NC(=O)[C@@H]1CNCC[C@H]1NC(=O)C[C@H](CCCN)NC(=O)C[C@H](Cc1ccccc1)NC(=O)[C@@H]1CCCC[C@H]1N | inactive |
| CC(=O)[C@@H]1[C@H]2[C@@H](C(=O)[C@H]3OC[C@H]2O3)[C@@H]2C=Cc3ccccc3N12 | 5010 nM (active) |
| NCCC[C@@H](CC(=O)N[C@@H]1CCCC[C@H]1C(=O)N[C@H](CC(=O)N[C@@H](CCC(=O)O)CC(=O)O)Cc1c[nH]c2ccccc12)NC(=O)C[C@H](Cc1ccccc1)NC(=O)[C@@H]1CCCC[C@H]1N | inactive |
| CCC/C=C(\CCC)C(NS(=O)(=O)c1ccc(-c2ccccc2)cc1)c1ccc(C(=O)OC)cc1 (stereo not given) | 1260 nM (active) |
| CCC/C=C(\CCC)C(NS(=O)(=O)c1ccc(C(F)(F)F)cc1)c1ccccc1 (stereo not given) | 398 nM (active) |
| CC(=O)Oc1ccc(/C=C\C(=O)C[C@@H]2O[C@@H](Oc3cc(OC(C)=O)c4c(c3)O[C@@H](c3ccc(OC(C)=O)cc3)CC4=O)[C@H](OC(C)=O)[C@H](OC(C)=O)[C@@H]2OC(C)=O)cc1 | inactive |
| COC(=O)N[C@H](c1ccccc1)[C@@]1(C)C[C@@H]1[C@@H](C)C(=O)Nc1ccc2ccccc2c1 | 3160 nM (active) |
| CC(C)[C@@H](CC(=O)N[C@@H]1CCCC[C@H]1C(=O)N[C@H](CC(=O)N[C@@H](CCC(=O)O)CC(=O)O)Cc1ccccc1)NC(=O)C[C@H](Cc1c[nH]c2ccccc12)NC(=O)[C@@H]1CCCC[C@H]1N | inactive |
| COC(=O)[C@@H]1C[C@H]1[C@@H](NC(=O)OCc1ccccc1)c1ccccc1 | 2510 nM (active) |
| NCCC[C@@H](CC(=O)N[C@@H]1CCNC[C@H]1C(=O)N[C@H](CC(=O)N[C@@H](CCC(=O)O)CC(=O)O)Cc1ccccc1)NC(=O)C[C@H](Cc1c[nH]c2ccccc12)NC(=O)[C@@H]1CCCC[C@H]1N | inactive |
| C[C@H](O)[C@H](O)[C@@H](O)c1cnc2nc(N)[nH]c(=O)c2n1 | inactive |
| CC(C)C[C@@H](CC(=O)N[C@H](CC(=O)N[C@@H]1CCCC[C@H]1C(=O)N[C@H](CC(=O)N[C@@H](CCC(=O)O)CC(=O)O)Cc1c[nH]c2ccccc12)C(C)C)NC(=O)[C@@H]1CNCC[C@H]1N | inactive |
| COc1ccc([C@@H]2CC(=O)c3c(O)cc(O[C@@H]4O[C@@H](CO[C@@H]5O[C@@H](C)[C@@H](O)[C@@H](O)[C@H]5O)[C@@H](O)[C@@H](O)[C@H]4O)cc3O2)cc1O | inactive |
| CC(C)[C@@H](CC(=O)N[C@@H]1CCNC[C@H]1C(=O)N[C@H](CC(=O)N[C@@H](CCC(=O)O)CC(=O)O)Cc1c[nH]c2ccccc12)NC(=O)C[C@H](Cc1ccccc1)NC(=O)[C@@H]1CNCC[C@H]1N | inactive |
| CC(C)[C@@H](CC(=O)N[C@@H]1CCCC[C@H]1C(=O)N[C@H](CC(=O)N[C@@H](CCC(=O)O)CC(=O)O)Cc1ccccc1)NC(=O)C[C@H](Cc1ccccc1)NC(=O)[C@@H]1CNCC[C@H]1N | inactive |

| SMILES | Potency |
| --- | --- |
| O=c1c(O)c(-c2ccc(O)cc2)oc2ccc(O)cc12 | inactive |
| CCC/C=C(\CCC)C(NC(=O)c1cccs1)c1ccc(C(=O)OC)cc1 (stereo not given) | 794 nM (active) |
| CCCCC[C@H](O)c1cccc(OCc2ccc3ccccc3n2)c1 | 6310 nM (active) |
| CNC(=O)[C@H](C)[C@@H]1C[C@@]1(C)[C@@H](NC(=O)OCc1ccccc1)c1ccccc1 | 631 nM (active) |
| NCCC[C@@H](CC(=O)N[C@@H]1CCCC[C@H]1C(=O)N[C@H](CC(=O)N[C@@H](CCC(=O)O)CC(=O)O)Cc1c[nH]c2ccccc12)NC(=O)C[C@H](Cc1c[nH]c2ccccc12)NC(=O)[C@@H]1CCCC[C@H]1N | inactive |
| CCCC[C@@H]1C[C@H]1C(NC(=O)c1ccco1)c1ccc(Cl)cc1 (stereo not given in full) | 316 nM (active) |
| NCCC[C@@H](CC(=O)N[C@@H]1CCCC[C@H]1C(=O)N[C@H](CC(=O)N[C@@H](CCC(=O)O)CC(=O)O)Cc1ccccc1)NC(=O)C[C@H](Cc1ccccc1)NC(=O)[C@@H]1CCCC[C@H]1N | inactive |
| CCC[C@@H]1C[C@@]1(CCC)C(NC(=O)c1ccco1)c1ccc(Cl)cc1 (stereo not given in full) | 3160 nM (active) |
| NCCC[C@@H](CC(=O)N[C@@H]1CCCC[C@H]1C(=O)N[C@H](CC(=O)N[C@@H](CCC(=O)O)CC(=O)O)Cc1c[nH]c2ccccc12)NC(=O)C[C@H](Cc1c[nH]c2ccccc12)NC(=O)[C@@H]1CNCC[C@H]1N | inactive |
| CCN1CCC[C@@H]1CNC(=O)c1c(OC)ccc(I)c1O | inactive |
| CCC/C=C(\CCC)C(NP(=O)(c1ccccc1)c1ccccc1)c1ccc(-c2ccccc2)cc1 (stereo not given) | 7940 nM (active) |
| O=c1cc(-c2ccccc2O)oc2c(O)c(O)ccc12 | 1260 nM (active) |
| CC(C)[C@@H](CC(=O)N[C@@H]1CCCC[C@H]1C(=O)N[C@H](CC(=O)N[C@@H](CCC(=O)O)CC(=O)O)Cc1c[nH]c2ccccc12)NC(=O)C[C@H](Cc1c[nH]c2ccccc12)NC(=O)[C@@H]1CCCC[C@H]1N | inactive |
| C=C1C(=O)O[C@H]2C[C@@]3(C)CCCC(=C)[C@@H]3C[C@H]12 | 2510 nM (active) |
| N=C1[C@@H](O)[C@]2(I)c3ccccc3N3C(=N)[C@H](O)[C@@H]4c5ccccc5N1[C@@H]4[C@@H]32 | 3160 nM (active) |
| COC(=O)[C@H]1C[C@@H]1[C@H](NC(=O)OCc1ccccc1)c1ccccc1 | 3160 nM (active) |
| O=c1c(O)c(-c2ccc(O)c(O)c2)oc2c(OC[C@H]3O[C@@H](O)[C@@H](O)[C@H](O)[C@@H]3O)c(O)cc(O)c12 | inactive |
| COC(=O)[C@@]1(Cc2ccc(F)cc2)[C@H]2c3cc(C(=O)N4CCCC4)n(Cc4ccc(C)o4)c3C[C@H]2CN1C(=O)c1ccccc1 | 5010 nM (active) |
| CCCC/C=C/C(NC(=O)c1ccccc1)c1ccccc1 (stereo not given) | 7940 nM (active) |
| COC(=O)[C@@]1(Cc2ccccc2)[C@H]2c3cc(C(=O)N4CCCC4)n(Cc4ccsc4Br)c3C[C@H]2CN1C(=O)c1ccccc1 | 2510 nM (active) |
